Assay results from publication PMC7826789 (International Journal of Molecular Sciences, 2021).

Tested on: AURKC

SMILES	Kinases covered
CCn1cc(-c2ccnc3[nH]c(-c4cccc(CN(C)C)c4)cc23)c(-c2ccc(NC(=O)N(C)C)cc2)n1 [GSK1070916]	AURKC
CN1CCN(C(=O)c2ccc(NC(=O)Nc3ccc(N(C)c4ccnc(Nc5ccc(CS(C)(=O)=O)cc5)n4)cc3)cc2)CC1.Cl [GW830263A]	AURKC
COc1cccc(-c2c[nH]c3c(N/N=C/c4ccncc4)ncnc23)c1 [GW814408X]	AURKC
CN(C)CCNC(=O)Nc1ccc(N(C)c2ccnc(Nc3ccc(CS(C)(=O)=O)cc3)n2)cc1.Cl [GW830900A]	AURKC

Tested on: BLK

SMILES	Kinases covered
Cc1ccc(C(=O)Nc2ccc(Nc3ccnc4cc(-c5ccccn5)ccc34)cc2O)cc1 [GW440146]	BLK
COc1cc2ncnc(Nc3cccc(Cl)c3F)c2cc1O[C@H]1CC[C@@]2(CC1)NCCNC2=O [BI00113608]	BLK
COc1cc2ncnc(Nc3cccc(Cl)c3F)c2cc1O[C@H]1CC[C@H]([C@@H]2NCCNC2=O)CC1 [BI00133844]	BLK

Tested on: BRAF

SMILES	Kinases covered
CCCS(=O)(=O)Nc1ccc(F)c(-n2cc(-c3cncc(OC)c3)nn2)c1F [BI00865461]	BRAF
COC(=O)c1c(-c2ccccc2)c2cc(OC)ccc2c(=O)n1Cc1ccccc1 [TPKI-97]	BRAF
CN(C)CCOc1ccc(-c2nc(-c3ccc4c(c3)CC/C4=N\O)c(-c3ccncc3)[nH]2)cc1 [SB-590885]	BRAF
CN(C)CCN(C)C(=O)c1cc(-c2ccncc2)c(-c2ccc(Cl)c(O)c2)o1 [SB-710397]	BRAF
O=C(Nc1cccc(-c2nn3ncccc3c2-c2ccnc(Nc3cccnc3)n2)c1)c1c(F)cccc1F [GSK312879]	BRAF

Tested on: CDK2

SMILES	Kinases covered
NS(=O)(=O)c1ccc(N/N=C2\C(=O)Nc3ccc(C(=O)NCc4ccncc4)cc32)cc1 [GW300657X]	CDK2
NS(=O)(=O)c1ccc(Nc2ncc(-c3ccccc3)o2)cc1 [GW572399X]	CDK2
CC(C)COC(=O)c1ccc2c(c1)/C(=C/Nc1ccc(S(N)(=O)=O)cc1)C(=O)N2 [GW416981X]	CDK2
O=C(Nc1n[nH]c2nc(-c3ccc(O)cc3)c(Br)cc12)C1CC1 [SB-725317]	CDK2
NS(=O)(=O)c1ccc(N/N=C2\C(=O)Nc3ccc(-c4cnco4)cc32)cc1 [GW276655]	CDK2
NS(=O)(=O)c1ccc(N/N=C2\C(=O)Nc3ccc(Cl)cc32)cc1 [GW280670X]	CDK2
